ALR inh = blocks human ALR sulfhydryl oxidase activity; P55789; purified ALR, DTT oxidation, H2O2 HRP-luminol luminescence; inhibition, % (test concentration not listed); actives 3.8% (n = 290,000);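 active = mean replicate inhibition above about 79%, with every replicate also reaching it, limit read from the data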
CFTR F508del cor = correctors of CFTR F508del function in bronchial epithelial cells; actives 0.36% (n = 350,000); AID 720511; activity (quench increase), % at 7.58 µM; CFBE cells, YFP halide quenching; stimulated with forskolin plus potentiator P3; % fluorescence drop versus neutral controls;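 active = mean added fluorescence quench of at least 8% versus neutral control, with both replicates also reaching 8%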;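 also: cells transiently co-express mutant CFTR-F508del with the halide-sensitive YFP; corrector assay measuring rescue of mutant channel to the surface after 24 h compound exposure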
CASP6 VEID inh = caspase-6 (human) enzyme inhibition; inhibition, % at 12.5 µM; AID 686996; actives 0.53% (n = 350,000); purified caspase-6, Z-VEID-R110 cleavage fluorescence;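 active = mean inhibition across replicates at least about 35%, with every replicate also reaching that limit, limit read from the data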;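 also: 0% = median of neutral control wells and 100% = no fluorescence left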
PglD DTNB = PglD (C. jejuni) enzyme inhibition. actives 0.098% (n = 360,000). purified PglD enzyme, DTNB colorimetric CoA detection. inhibition, % at 12.5 µM. AID 602405; in the data active = inhibition above about 16%, passing the limit was not always enough
HIV Env fusion = HIV envelope-mediated fusion inhibition; HeLa-JRFL Env/CEM21 cell fusion, luciferase; inhibition, % at 12.3 µM; actives 1.1% (n = 360,000); AID 651610;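 active = mean replicate inhibition score of at least 50 and every replicate individually at or above 50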;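 also: 0% = plate neutral controls and 100% = maraviroc near 300 nM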
NSD2 HMT inh = NSD2 (human) methyltransferase inhibition. inhibition, % at 12.5 µM. O96028. NSD2 peptide methylation, AlphaScreen, 120 min. actives 0.54% (n = 310,000); in the data active = inhibition above about 50%
Numbers without * were called inactive; [ ] = dose if it differs, or a comment. Most compounds without a hit are left out; they make up all but 4.1% or so of the library.

`CN1C[C@@H]2[C@H](c3ccccc31)[C@H](CO)N2C(=O)Nc1ccccc1Cl` gave CFTR F508del cor -0.2, CASP6 VEID inh 1.8 and PglD DTNB -0.9.
For CC1CC(=O)NN=C1c1ccc(NCCO)c([N+](=O)[O-])c1 (stereo unspecified) the results were ALR inh -37.4, PglD DTNB -2.1, HIV Env fusion 61.8* and NSD2 HMT inh 2.1.
Screening O=S(=O)(c1ccc(N2CCC(c3ccc(Cl)cc3)=N2)cc1)N(CCO)CCO returned ALR inh 97.6*, CASP6 VEID inh -0.3, PglD DTNB -1.2, HIV Env fusion 18.5 and NSD2 HMT inh -5.7.
Screening O=C(C[C@@H]1CC[C@@H]2[C@H](COC[C@H](O)CN2Cc2cc(F)cc(F)c2)O1)NC1CCC1 returned CFTR F508del cor 0.1, CASP6 VEID inh 2.8 and PglD DTNB 3.9.
For CCN(Cc1ccc(OC)c(F)c1)C(C)C(=O)Nc1ccc(S(=O)(=O)N2CCCC2)cc1 (stereo unspecified) the results were ALR inh -1.7, CFTR F508del cor 6.4, CASP6 VEID inh 1.3 and HIV Env fusion 57.1*.
C[C@H]1CN([C@@H](C)CO)C(=O)c2cc(C#Cc3cccnc3)cnc2O[C@H]1CN(C)C(=O)CN(C)C was read as CFTR F508del cor -1.3, CASP6 VEID inh -1.3, PglD DTNB -0.9 and HIV Env fusion -16.4[16.7 µM].
`COc1ccccc1-c1cn(CC[C@@H]2CC[C@@H](NS(=O)(=O)c3ccccc3C)[C@H](CO)O2)nn1` gave CFTR F508del cor 2.4, CASP6 VEID inh 0.7, PglD DTNB 1.8 and HIV Env fusion -5.4[16.7 µM].
For CCC(=O)N1CC2(C1)[C@H](c1ccccc1)[C@@H](CO)N2CCC(F)(F)F the results were CFTR F508del cor -1.3 and CASP6 VEID inh 1.3.
Cc1cccc(-n2c(O)c(C=Nc3ccccc3O)c3ccccc3c2=O)n1 was read as ALR inh 98.5*, CFTR F508del cor 1.2, CASP6 VEID inh -0.3, PglD DTNB 3.2, HIV Env fusion -20.2 and NSD2 HMT inh 0.0.
Screening C[C@@H]1CN([C@@H](C)CO)C(=O)c2cc(NC(=O)C3CCCCC3)ccc2O[C@@H](C)CCCCO[C@@H]1CN(C)C(=O)c1ccncc1 returned CFTR F508del cor -1.7, CASP6 VEID inh -1.0, PglD DTNB 0.4 and HIV Env fusion 2.1[16.7 µM].
`COc1cc(CN2CCc3ccccc3C2)cc([N+](=O)[O-])c1O` gave ALR inh 4.2, CFTR F508del cor 1.2, CASP6 VEID inh 47.4*, PglD DTNB 5.3, HIV Env fusion -6.5 and NSD2 HMT inh -1.0.
Nc1nonc1-n1nnc(C(=O)N/N=C/c2ccccc2)c1CN1CCc2ccccc21 was read as CFTR F508del cor -1.6, CASP6 VEID inh -0.1, PglD DTNB 1.0, HIV Env fusion 11.2 and NSD2 HMT inh 5.7.
Screening CCN(C[C@H]1N[C@@](CC)(C(=O)OC)[C@H]2C(=O)N(Cc3ccccc3)C(=O)[C@@H]12)C(=O)Nc1ccc(Cl)cc1 returned CFTR F508del cor -0.1, CASP6 VEID inh -1.0, PglD DTNB -4.1 and HIV Env fusion 86.0*.
For Cc1nc2sccn2c(=O)c1S(=O)(=O)N1CCN(c2ccccc2)CC1 the results were ALR inh 72.4, CFTR F508del cor -5.4, CASP6 VEID inh -1.9, PglD DTNB 0.0 and HIV Env fusion -1.0.
Screening Cc1cc(NC(=O)c2sc(Nc3ccc(F)cc3)nc2N)no1 returned ALR inh 96.9*, CFTR F508del cor 0.9, CASP6 VEID inh 1.2, PglD DTNB 6.9, HIV Env fusion -11.9 and NSD2 HMT inh 2.9.
For CO[C@H]1CN(C)C(=O)c2ccc(NC(C)=O)cc2OC[C@@H](C)N(Cc2nccs2)C[C@@H]1C the results were CFTR F508del cor 1.5, CASP6 VEID inh 0.6, PglD DTNB -1.2 and HIV Env fusion 10.6[16.7 µM].
For O=C(C[C@@H]1C[C@H]2c3cc(NC(=O)C4CCC4)ccc3O[C@H]2[C@@H](CO)O1)NCc1cccnc1 the results were CFTR F508del cor -3.5, CASP6 VEID inh 0.7, PglD DTNB 1.2 and HIV Env fusion 11.9[16.7 µM].
CCOc1ccc(-n2c(N)c(C(=O)N3CCN(C)CC3)sc2=S)cc1 was read as ALR inh 21.4, CFTR F508del cor -2.9, CASP6 VEID inh -2.2, HIV Env fusion -0.8 and NSD2 HMT inh -0.5.
Screening CN(C)CCCNS(=O)(=O)c1cc(Cl)ccc1Cl returned ALR inh -4.2, HIV Env fusion 5.3 and NSD2 HMT inh -1.0.
Cc1cc(C)nc(NS(=O)(=O)c2ccc(NC(=O)COc3ccccc3)cc2)n1 was read as ALR inh 98.9*, PglD DTNB 7.0, HIV Env fusion 5.5 and NSD2 HMT inh -3.3.
For CC(=O)N(C)C[C@@H]1Oc2ncc(C#Cc3ccc(F)cc3)cc2C(=O)N([C@@H](C)CO)C[C@@H]1C the results were CFTR F508del cor 2.5, CASP6 VEID inh 3.0, PglD DTNB -3.3 and HIV Env fusion -6.7[16.7 µM].
Cc1ccc(Cl)cc1N1CCN(C(=O)CSc2nnc3n2C(C)(C)Cc2ccccc2-3)CC1 was read as ALR inh 0.1, PglD DTNB 4.6, HIV Env fusion 76.3* and NSD2 HMT inh -3.3.
Screening COCCn1c(=O)[nH]c2cc(C(=O)NCC3CCCO3)ccc2c1=O (stereo unspecified) returned ALR inh -11.3 and HIV Env fusion -118.1.
CCN(CC)c1ncnc2scc(C3COc4ccccc4O3)c12 (stereo unspecified) was read as ALR inh -4.7, PglD DTNB 4.6, HIV Env fusion 27.8 and NSD2 HMT inh -4.5.
Cc1cccc2sc(NNC(=O)c3cc(-c4cccs4)nc4ccccc34)nc12 was read as ALR inh 3.3, CFTR F508del cor -1.3, CASP6 VEID inh -3.3, PglD DTNB 3.8 and HIV Env fusion 85.2*.
Screening Cc1cccc(Oc2ccc(NC(=O)c3ccccc3C(=O)O)cc2)c1 returned ALR inh 98.1*, CFTR F508del cor -1.0, CASP6 VEID inh -4.2, PglD DTNB 2.1, HIV Env fusion -5.5 and NSD2 HMT inh -3.3.
For Cc1cccc(C(=O)N2CCCC(N3CCN(c4ccc(F)cc4)CC3)C2)n1 (stereo unspecified) the results were ALR inh 99.0*, CFTR F508del cor 4.4, CASP6 VEID inh 1.2, PglD DTNB 2.5, HIV Env fusion -4.7 and NSD2 HMT inh 0.4.
For Cc1ccc2c(c1)c(C)c(C)n2CC(O)CN1CCCCC1C (stereo unspecified) the results were ALR inh 94.8*, CFTR F508del cor 0.6, CASP6 VEID inh 1.7, PglD DTNB 1.8 and HIV Env fusion -23.5.
For CC(C)(C)c1ccc(Oc2ccc(NC(=O)c3ccccc3C(=O)O)cn2)cc1 the results were ALR inh 92.6*, CFTR F508del cor 1.8, CASP6 VEID inh 8.7, PglD DTNB -6.6, HIV Env fusion 24.1 and NSD2 HMT inh 5.6.
Screening C=CCN(CC=C)Cc1cc(=O)n2c(-c3ccccc3)csc2n1 returned ALR inh 8.8, CFTR F508del cor -0.7, CASP6 VEID inh 2.6, PglD DTNB -3.8, HIV Env fusion -0.2 and NSD2 HMT inh 6.5.
`CNC(=O)C[C@@H]1CC[C@H]2[C@@H](COc3ccc(NC(=O)c4ccccc4Cl)cc3C(=O)N2C)O1` gave CFTR F508del cor 0.5, CASP6 VEID inh -3.6, PglD DTNB -1.4 and HIV Env fusion -11.1[16.7 µM].
`CNC[C@@H]1Oc2ncc(C#CC3(O)CCCC3)cc2C(=O)N([C@@H](C)CO)C[C@@H]1C` gave CFTR F508del cor 0.8, CASP6 VEID inh -2.4, PglD DTNB -0.8 and HIV Env fusion -12.9[16.7 µM].

Source: PubChem BioAssay (Broad Institute)
